Assay [1] concerns TRPC4 beta (transient receptor potential cation channel C4), mouse. Description: activators of mouse TRPC4 channel, confirmation, cell-based, Fluo4 calcium, HEK293 TRPC4beta/mu-opioid, duplicates, 10 µM (AID 2426;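 active = fluorescence ratio normalized to control raised more than 50% in primary screen plus both repeat runs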). The following applies: Fluo4 calcium fluorescence, at 10 µM; hits give high values.
For assay [2], the system named is transient receptor potential cation channel C4 beta (TRPC4), mouse. Description: activators of mouse TRPC4 channel, confirmation, cell-based, second round, Fluo4, HEK293 TRPC4beta/mu-opioid, 1 µM (AID 2461;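 active = primary screen active and over 50% activation in each of two duplicate runs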). The following applies: Fluo4 calcium fluorescence, at 1 µM; hits give high values.
Assay [3] concerns TRPC4 (transient receptor potential cation channel C4 beta), mouse. Description: positive allosteric modulators of mouse TRPC4, confirmation, cell-based, second round, Fluo-4, HEK293 TRPC4beta/mu-opioid, 1 µM (AID 2554;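 active = primary screen hit whose fluorescence ratio, in both repeats, exceeds the weak agonist control mean by 3 SD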). The following applies: DAMGO EC20, Fluo-4 calcium flux, at 1 µM; hits give high values.
The subject of assay [4] is TRPC4 beta (transient receptor potential cation channel C4), mouse. Description: positive allosteric modulators of mouse TRPC4, confirmation, cell-based, Fluo-4, HEK293 TRPC4beta/mu-opioid (AID 2555;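 active = primary screen hit whose calcium fluorescence ratio, in both repeats, exceeds the weak agonist control mean by 3 SD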). Particulars: DAMGO EC20, Fluo-4 calcium flux, at 10 µM; hits give high values. A general note: Calcium flux is commonly read through the fluorescence of an indicator in the cells.

The target in assay [5] is Short transient receptor potential channel 4 (Mus musculus) (UniProt Q9QUQ5). As to the kind of experiment: inhibitors of mouse TRPC4 channel, confirmation, cell-based, Fluo4, HEK293 TRPC4beta/mu-opioid (AID 2636;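 active = calcium signal cut by more than 3 SD below the full-agonist control yet still positive, in both repeats and the earlier primary screen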). Particulars: DAMGO, Fluo4 calcium flux, at 10 µM; hits give high values.
Assay [6] has the same target. Description: inhibitors of mouse TRPC4 channel, confirmation, cell-based, second round, Fluo4, HEK293 TRPC4beta/mu-opioid, 1 µM (AID 2637;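 active = calcium signal ratio cut to more than 3 SD under the fully stimulated control mean yet still positive, in both repeats and the primary screen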). Particulars: Fluo4 calcium flux, DAMGO, at 1 µM; hits give high values.
Assay [7] shares this target. As to the kind of experiment: mouse TRPC4 channel activators, dose response, cell-based, HEK293 TRPC4/mu-opioid, Fluo-4 calcium (AID 434937;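 active = primary screen activator hit with a dose response curve and TRPC4 channel activation at any tested dose; inactive = no activation, no dose response, or not a primary hit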).
Assay [8] has the same target. As to the kind of experiment: TRPC4 positive allosteric modulators, dose response, cell-based, HEK293 TRPC4/mu-opioid, Fluo-4 calcium, EC20 DAMGO (AID 434941;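 active = earlier screen potentiator hit that boosts the TRPC4 ion channel at some dose, with a dose response; inactive = no potentiation, no dose response, or not a prior hit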;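 note: calcium entry triggered by an EC20 dose of DAMGO at the co-expressed mu-opioid receptor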).
For assay [9] the target is unchanged. As to the kind of experiment: mouse TRPC4 channel inhibitors, dose response, cell-based, HEK293 TRPC4/mu-opioid, Fluo-4 calcium (AID 434942).
In assay [10] the target is Short transient receptor potential channel 6 (Mus musculus) (UniProt Q61143). As to the kind of experiment: inhibition of mouse TRPC6 channel, confirmation, selectivity assay for TRPC4 inhibitor project, cell-based, HEK293, membrane potential dye, duplicate (AID 434948;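 active = active in primary screen and both duplicates, each dropping signal beyond three positive-control SD with fluorescence still positive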). The following applies: HEK293 TRPC6, membrane potential dye fluorescence, at 10 µM, stimulated with maximal-effect acetylcholine; hits give high values.

Assay [11] shares this target. As to the kind of experiment: activation of mouse TRPC6 channel, confirmation, selectivity assay for TRPC4 activator project, cell-based, HEK293, membrane potential dye, duplicate (AID 434950;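 active = membrane potential signal rise above negative control mean plus 3 SD in both duplicates, also active in the earlier TRPC4 screen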;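 for activation: 0% = buffer only wells and 100% = acetylcholine maximal-effect wells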). Particulars: HEK293 TRPC6, membrane potential fluorescence, at 10 µM; hits give high values.
Assay [12] shares this target. Description: TRPC6 potentiation by TRPC4 potentiator hits, confirmation, selectivity assay for TRPC4 potentiator project, HEK293 cells, membrane potential dye, duplicate (AID 434952;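 active = compound raising the membrane signal above positive-control mean plus 3 SD in both repeats, and a primary screen hit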). The following applies: HEK293 TRPC6, membrane potential dye fluorescence, at 10 µM, maximal acetylcholine added after compound; hits give high values.
Assay [13] addresses Short transient receptor potential channel 4 (Mus musculus) (UniProt Q9QUQ5). As to the kind of experiment: calcium flux activators in TRPC4/5HT1a cells, counter-screen for TRPC4 activator project, cell-based, second counter screen, HEK293 TRPC4/5HT1a, Fluo-4 (AID 434977;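 active = calcium signal rise above buffer-control mean plus 5 SD in both duplicates, and also a hit in the primary screen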). The following applies: Fluo-4 calcium flux, at 10 µM; hits give high values.
A short description of assay [14]: calcium flux inhibitors in TRPC4/5HT1a cells, confirmation, counter-screen for TRPC4 inhibitor project, cell-based, second counter screen, HEK293 TRPC4/5HT1a, Fluo-4 (AID 434978;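 active = primary screen active whose calcium signal fell more than 3 SD beyond the full-serotonin control mean in both duplicate plates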;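 for outcome: serotonin given first at submaximal then at maximal dose after compound preincubation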). The following applies: Fluo-4 calcium flux, at 10 µM, serotonin added to trigger calcium flux; hits give high values.
The test system of assay [15] is TRPC4 (mouse), co-expressed with 5HT1a in HEK293. Description: calcium flux potentiators in TRPC4/5HT1a cells, confirmation, counter-screen for TRPC4 potentiator project, cell-based, second counter screen, HEK293 TRPC4/5HT1a, Fluo-4 (AID 434979;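 active = signal rise over 3 SD above mean of control wells given weak agonist, in both repeats and first screen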). The following applies: Fluo-4 calcium flux, at 10 µM, serotonin added at its EC20 dose; hits give high values.
A short description of assay [16]: calcium flux activation in mu-opioid HEK293 cells, confirmation, counter-screen for TRPC4 activator project, cell-based, HEK293 mu-opioid receptor line (AID 449723;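 active = hit in primary screen, with calcium signal over 5 SD above buffer well mean in both duplicates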;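 note: counter screen cells carry the mu-opioid receptor alone and lack TRPC4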). The following applies: Fluo-4 calcium fluorescence, at 10 µM; hits give high values.
Assay [17] in a line: calcium flux enhancement in mu-opioid HEK293 cells, confirmation, counter-screen for TRPC4 allosteric potentiator project, cell-based, HEK293 mu-opioid receptor line (AID 449724;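 active = calcium signal rise more than 3 SD above the low-dose agonist control mean, in both duplicate plates and the primary screen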;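 note: HEK293 cells carrying mu-opioid receptor only with no TRPC4 channel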). The following applies: Fluo-4 calcium flux, at 10 µM, compound added before EC20 DAMGO stimulus; hits give high values.

For part of these data: Measured potencies and affinities stand elsewhere. Calls of active or inactive are those of the source.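 Rule for the calls, unless noted: active = primary screen inhibitor hit that blocks the TRPC4 channel at some tested dose, yielding a dose curve; inactive = the rest.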

Broadly, the inhibition is the drop in the measured response relative to a control, in per cent.

Chain of Short transient receptor potential channel 6 (Mus musculus) (Q61143 whole entry, looked up): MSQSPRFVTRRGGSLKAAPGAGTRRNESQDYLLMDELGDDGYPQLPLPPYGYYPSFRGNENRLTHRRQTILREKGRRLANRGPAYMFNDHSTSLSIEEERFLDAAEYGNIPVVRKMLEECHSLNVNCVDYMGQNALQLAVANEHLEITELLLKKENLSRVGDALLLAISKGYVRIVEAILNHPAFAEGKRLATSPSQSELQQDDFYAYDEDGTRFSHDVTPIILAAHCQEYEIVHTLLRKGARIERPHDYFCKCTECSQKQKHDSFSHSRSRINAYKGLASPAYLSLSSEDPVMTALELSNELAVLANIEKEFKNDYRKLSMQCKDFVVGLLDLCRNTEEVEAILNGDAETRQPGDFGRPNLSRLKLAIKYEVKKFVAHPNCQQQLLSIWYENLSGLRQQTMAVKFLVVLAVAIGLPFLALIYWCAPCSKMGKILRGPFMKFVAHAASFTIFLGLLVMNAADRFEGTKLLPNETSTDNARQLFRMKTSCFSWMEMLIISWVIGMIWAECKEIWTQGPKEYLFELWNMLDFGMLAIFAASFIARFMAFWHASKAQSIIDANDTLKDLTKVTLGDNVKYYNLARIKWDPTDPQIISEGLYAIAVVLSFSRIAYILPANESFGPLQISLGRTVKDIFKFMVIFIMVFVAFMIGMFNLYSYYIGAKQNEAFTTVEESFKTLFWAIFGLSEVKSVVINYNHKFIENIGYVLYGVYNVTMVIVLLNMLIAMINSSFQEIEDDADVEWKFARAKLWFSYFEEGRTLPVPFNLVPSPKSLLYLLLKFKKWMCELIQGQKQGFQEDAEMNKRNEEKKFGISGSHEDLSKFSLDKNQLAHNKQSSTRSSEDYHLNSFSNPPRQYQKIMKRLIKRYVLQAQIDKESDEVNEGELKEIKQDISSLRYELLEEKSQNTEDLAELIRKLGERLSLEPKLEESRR
Chain of Short transient receptor potential channel 4 (Mus musculus) (Q9QUQ5 whole entry, looked up): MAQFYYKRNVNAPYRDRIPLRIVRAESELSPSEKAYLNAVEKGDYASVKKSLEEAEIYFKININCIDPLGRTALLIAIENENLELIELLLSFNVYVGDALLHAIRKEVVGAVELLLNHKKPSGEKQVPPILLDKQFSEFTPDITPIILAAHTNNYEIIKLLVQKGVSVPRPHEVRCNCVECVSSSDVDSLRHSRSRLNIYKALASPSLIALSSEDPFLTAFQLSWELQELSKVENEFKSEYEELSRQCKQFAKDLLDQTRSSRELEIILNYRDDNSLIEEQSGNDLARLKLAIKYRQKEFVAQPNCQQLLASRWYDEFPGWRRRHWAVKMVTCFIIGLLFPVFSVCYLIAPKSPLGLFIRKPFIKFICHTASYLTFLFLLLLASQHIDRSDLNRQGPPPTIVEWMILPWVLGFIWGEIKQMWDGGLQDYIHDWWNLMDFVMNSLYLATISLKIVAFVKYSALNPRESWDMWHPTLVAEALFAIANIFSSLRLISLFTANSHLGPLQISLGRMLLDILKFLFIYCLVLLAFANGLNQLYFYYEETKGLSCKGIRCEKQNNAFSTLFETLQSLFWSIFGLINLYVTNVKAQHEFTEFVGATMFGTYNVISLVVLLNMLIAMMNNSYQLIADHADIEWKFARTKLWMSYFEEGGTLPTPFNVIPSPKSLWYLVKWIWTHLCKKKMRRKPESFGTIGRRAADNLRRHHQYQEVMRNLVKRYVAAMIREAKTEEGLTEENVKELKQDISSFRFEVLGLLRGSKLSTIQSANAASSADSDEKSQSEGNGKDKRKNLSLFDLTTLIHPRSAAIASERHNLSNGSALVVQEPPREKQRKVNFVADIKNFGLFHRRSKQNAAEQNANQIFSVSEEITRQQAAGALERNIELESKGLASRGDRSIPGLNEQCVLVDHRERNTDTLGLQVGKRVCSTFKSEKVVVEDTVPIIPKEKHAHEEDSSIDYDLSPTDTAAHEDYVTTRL

Regarding `CCN1C(=O)/C(=C\N2CCCc3ccccc32)SC1=S`, the outcome in assay [1], in [2], in assay [3], in [4], in assay [5] and in assay [6] was inactive. The outcome in assay [7], in assay [8], in [9], in assay [10], in assay [11] and in [12] was inactive. In addition, the outcome in assay [13], in assay [14], in assay [15], in assay [16] and in assay [17] was inactive.

Regarding `Cc1cc(C)c(C)c(OCCCOc2cccc3cccnc23)c1`, the outcome in assay [1], in [2], in assay [3], in assay [4], in assay [5] and in assay [6] was inactive. The outcome in [7], in [8], in assay [9], in assay [10], in [11] and in assay [12] was inactive. The result in assay [13], in assay [14], in assay [16] and in [17] was inactive. In assay [15], the potentiation was 19% (active).

In the case of `CCN(CCNC(=O)C1CCCN(c2ncnc3c2nc2n3CCCCC2)C1)Cc1ccccc1` (stereo not given), the outcome in assay [1], in assay [2], in [5], in [6], in [7] and in assay [8] was inactive. The result in assay [9], in [10], in assay [11], in [12], in assay [13] and in assay [14] was inactive. The outcome in assay [15], in assay [16] and in assay [17] was inactive. In addition, the potentiation is 18% (active) in assay [3] and 10% (active) in assay [4].

On to `Cc1cc2oc(C(=O)N(Cc3cccs3)C3CCS(=O)(=O)C3)cc(=O)c2cc1Cl` (stereo not given), for which the result in [1], in assay [2], in assay [3], in [5], in assay [6] and in assay [7] was inactive. The result in assay [8], in assay [9], in assay [10], in [11], in [12] and in assay [13] was inactive. Besides, the outcome in assay [14], in [16] and in assay [17] was inactive. In addition, the potentiation was 40% (active) in assay [4] and 66.3% (active) in [15].

Turning to `CCCCn1c(N)c(N(CCOC)C(=O)c2ccc(-c3ccc(C(C)=O)cc3)o2)c(=O)[nH]c1=O`, the result in assay [1], in assay [2], in [3], in assay [4], in assay [5] and in [6] was inactive. Also, the outcome in [7], in assay [8], in assay [9], in assay [10], in [11] and in assay [12] was inactive. In addition, the result in [13], in assay [14], in assay [15], in assay [16] and in [17] was inactive.

In the case of `CCN(CC)CCNC(=O)c1cc2c(-c3cccc(OC)c3)nn(C)c2s1`, the outcome in assay [1], in assay [2], in [3], in assay [4], in assay [5] and in assay [6] was inactive. The outcome in [7], in assay [8], in assay [9], in assay [10], in [11] and in assay [12] was inactive. For the same molecule, the outcome in [13], in [14], in assay [16] and in assay [17] was inactive. The potentiation in [15] was 20.8% (active).

Turning to `NC(=O)NCCN1CCN(c2ncc(C(F)(F)F)cc2Cl)CC1`, the outcome in [1], in [2], in [5], in [6], in assay [7] and in [8] was inactive. For the same molecule, the result in assay [9], in assay [10], in [11], in assay [12], in assay [13] and in assay [14] was inactive. The result in assay [16] and in assay [17] was inactive. Also, the potentiation in assay [3] was 8% (active); in assay [4], 11% (active); in assay [15], 22% (active).

Turning to `Cc1ccc(C2(CCNC(C)c3cccs3)CCOC(C(C)C)C2)cc1` (stereo not given), the outcome in assay [1], in [2], in assay [3], in assay [4], in assay [5] and in assay [6] was inactive. For the same molecule, the outcome in assay [7], in [8], in assay [9], in assay [10], in assay [12] and in assay [13] was inactive. Moreover, the outcome in assay [14], in assay [15], in [16] and in [17] was inactive. The activation in assay [11] was 69% (active).

With `Cc1cc(SCC(=O)c2cccc([N+](=O)[O-])c2)nc(=O)[nH]1`, the result in assay [1], in [2], in assay [3], in assay [5], in [6] and in [7] was inactive. Besides, the result in assay [8], in assay [9], in assay [10], in assay [11], in assay [12] and in [13] was inactive. The result in [14], in [16] and in assay [17] was inactive. The potentiation is 23% (active) in assay [4] and 57.9% (active) in assay [15].

Turning to `Cc1ccc(-c2nn(-c3ccccc3)cc2C(=O)Nc2ccc(C(=O)O)cc2)cc1`, the result in assay [1], in [2], in assay [3], in [4], in assay [5] and in [6] was inactive. For the same molecule, the outcome in assay [7], in [8], in [9], in assay [10], in assay [11] and in [12] was inactive. Besides, the outcome in assay [13], in [14], in assay [15], in [16] and in [17] was inactive.

For the molecule `CCN1CCN(c2ccc(NC(=O)CCc3c(C)nc4c(-c5ccc(F)cc5)c(C)nn4c3C)cc2)CC1`, the outcome in assay [1], in [2], in assay [3], in assay [4], in assay [5] and in [6] was inactive. The result in assay [7], in [8], in assay [9], in assay [10], in [11] and in [12] was inactive. Also, the result in assay [13], in [14], in assay [15], in assay [16] and in assay [17] was inactive.

In the case of `Cc1cc(=O)oc2cc(NC(=S)NCc3ccccn3)ccc12`, the outcome in assay [1], in assay [2], in [3], in assay [4], in assay [5] and in assay [6] was inactive. Moreover, the outcome in [7], in [8], in [9], in [10], in assay [11] and in [12] was inactive. Moreover, the result in assay [13], in assay [14], in assay [15], in assay [16] and in assay [17] was inactive.

Regarding `Cc1ccc(NC(=O)Nc2cccc([N+](=O)[O-])c2)nc1`, the result in assay [1], in assay [2], in assay [4], in assay [5], in assay [6] and in assay [7] was inactive. The outcome in assay [8], in assay [9], in assay [10], in assay [11], in assay [12] and in assay [13] was inactive. In addition, the result in assay [14], in assay [16] and in assay [17] was inactive. Also, the potentiation in assay [3] was 12% (active); in [15], 24.5% (active).

`C(=N\N(Cc1ccccc1)c1ccccc1)/c1cccnc1`: the result in [1], in assay [2], in assay [3], in assay [4], in assay [6] and in assay [7] was inactive. Also, the outcome in [8], in assay [9], in assay [10], in [11], in assay [12] and in [13] was inactive. The result in assay [15], in assay [16] and in assay [17] was inactive. Also, the results for the inhibition in [5] and in assay [14] were 63% (active) and 40.3% (active), respectively.

Consider `CN(C)CCCn1c(=O)n(CCc2ccccc2)c(=O)c2c3c(sc21)CCCCC3`, for which the outcome in assay [1], in assay [2], in assay [3], in assay [4], in assay [5] and in assay [6] was inactive. For the same molecule, the result in [7], in [8], in assay [9], in assay [10], in [11] and in assay [12] was inactive. Moreover, the result in assay [13], in assay [14], in assay [15], in [16] and in assay [17] was inactive.
